Laboratory results published in PubChem BioAssay.
Activity calls are given as the source filed them. The rule behind the calls is not given here.

What follows are compounds tested against Pantothenate synthetase (Mycobacterium tuberculosis (strain ATCC 25618 / H37Rv)) (UniProt P9WIL5) (assay: Coupled enzyme confirmation of inhibitors against recombinant Mtb PanC (AID 375;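 note: 0% = full reaction with vehicle and 100% = no enzyme background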)). Conditions: coupled enzyme assay; at 10 µM, hits give high values.
Pantothenate synthetase (Mycobacterium tuberculosis (strain ATCC 25618 / H37Rv)), sequence (P9WIL5 whole entry, looked up): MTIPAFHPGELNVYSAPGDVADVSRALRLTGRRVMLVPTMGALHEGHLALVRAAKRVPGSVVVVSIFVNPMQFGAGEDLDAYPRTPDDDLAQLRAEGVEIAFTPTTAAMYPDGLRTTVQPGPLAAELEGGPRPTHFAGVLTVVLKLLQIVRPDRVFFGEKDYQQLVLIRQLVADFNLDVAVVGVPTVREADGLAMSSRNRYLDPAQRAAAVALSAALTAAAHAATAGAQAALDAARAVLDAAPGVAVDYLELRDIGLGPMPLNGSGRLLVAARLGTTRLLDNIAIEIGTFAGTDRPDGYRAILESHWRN

Row | Structure (SMILES) | inhibition
1 | Clc1ccccc1CN1CCc2sccc2C1 | 0% (inactive)
2 | CC1CC(=O)C2=C(C1)OC(N)=C(C#N)C2c1coc2ccccc2c1=O (stereo not given) | 6% (inactive)
3 | COc1ccccc1-n1nnnc1SCc1ccccc1 | 3% (inactive)
4 | Cc1[nH]c2ccccc2c(=O)c1CN(C)Cc1ccccc1 | 6% (inactive)
5 | Nc1nc(CSc2nc3ccccc3[nH]2)nc(N2CCOCC2)n1 | 4% (inactive)
6 | CCn1nnnc1SCC(=O)N1c2ccccc2CCc2ccccc21 | 1% (inactive)
7 | O=C(C1CCCN(S(=O)(=O)c2cccs2)C1)N1CCc2ccccc2C1 (stereo not given) | 9% (inactive)
8 | COCCn1cc(C(=O)c2ccccc2OCC(=O)Nc2cc(C)on2)cc(C#N)c1=O | 0% (inactive)
9 | COc1cc(S(=O)(=O)N2CCOCC2)ccc1NC(=O)COC(=O)C12CC3CC(CC(C3)C1)C2 | 1% (inactive)
10 | Cc1cc(C)nc(SCCS(=O)Cc2ccc(Cl)cc2)n1 (stereo not given) | 0% (inactive)
11 | COc1ccc(CNC(=O)c2cnc3n(c2=O)CCS3)cc1 | 0% (inactive)
12 | Cc1[nH]c2c(C)cccc2c(=O)c1Br | 0% (inactive)
13 | O=C1C2C3C=CC(C3)C2C(=O)N1c1cccc(N2C(=O)C3C4C=CC(C4)C3C2=O)n1 (stereo not given) | 0% (inactive)
14 | CCOc1cc(C2NC(=O)N(C)C(C)=C2C(=O)OC)cc(Br)c1O (stereo not given) | 0% (inactive)
15 | COC(=O)c1[nH]c2ccc(F)cc2c1NS(=O)(=O)c1ccc(OC)cc1OC | 14% (inactive)
16 | COc1ccc(N2CCN(CCCNC(=O)C3(S(=O)(=O)c4ccc(Cl)cc4)CC3)CC2)cc1 | 0% (inactive)
17 | Cc1cc(C)c2cc(CN(CC3CCCO3)C(=O)NC3CCCCC3)c(=O)[nH]c2c1 (stereo not given) | 0% (inactive)
18 | O=C(NCN1CCCCC1)c1cccnc1 | 0% (inactive)
19 | CN(Cc1ccco1)C(=O)Cn1c(=O)oc2cc(S(=O)(=O)NCc3ccccc3)ccc21 | 0% (inactive)
20 | CCCNC(=O)C1CN(S(=O)(=O)c2ccccc2)CCN1S(=O)(=O)c1ccccc1 (stereo not given) | 0% (inactive)

Row | Structure (SMILES) | inhibition
21 | Cc1nn(C(=O)c2cc3sccc3[nH]2)c(C)c1C | 0% (inactive)
22 | CN1[C@@H]2CC(OC(=O)[C@H](CO)c3ccccc3)C[C@H]1[C@@H]1O[C@@H]12 (stereo not given in full) | 0% (inactive)
23 | COc1cccc(C(=O)Nc2cc(NC(=O)c3ccco3)ccc2OC)c1 | 3% (inactive)
24 | COC(=O)Cn1cc(C(=O)c2cccs2)c2ccccc21 | 0% (inactive)
25 | COC(=O)C1=C(C)N(Cc2ccco2)C(=O)C1 | 0% (inactive)
26 | Cc1ccc2cc3cc(C(=O)N4CC(C)CC(C)C4)oc3nc2c1 (stereo not given) | 3% (inactive)
27 | COC(=O)c1nc2n(n1)C(c1ccc(OC)c(OC)c1)C(C(=O)OC1CCCCC1)=C(C)N2 (stereo not given) | 0% (inactive)
28 | CC(C)(Oc1ccc(Cl)cc1)C(=O)NCc1ccncc1 | 3% (inactive)
29 | COc1ccc(C2CC(c3cccc(C)c3)n3ncnc3N2)cc1 (stereo not given) | 0% (inactive)
30 | CCOC(=O)C(C#N)C(c1cccnc1)c1c(C)[nH][nH]c1=O (stereo not given) | 3% (inactive)
31 | Cc1ccc(NC(=O)CSc2nnc(-c3cnccn3)n2Cc2ccco2)cc1C | 0% (inactive)
32 | COc1ccc(-c2noc(CSc3nc(N)c(-c4ccccc4)c(=O)[nH]3)n2)cc1OC | 9% (inactive)
33 | O=S(=O)(c1ccc(Br)s1)N1CCN(c2ccccc2)CC1 | 0% (inactive)
34 | COCCNC(=O)C(c1ccc(C)o1)N(C(=O)c1snc(C(N)=O)c1N)c1ccc(C)cc1 (stereo not given) | 4% (inactive)
35 | COc1ccc2[nH]c(=O)c(CN(Cc3cccs3)Cc3nnnn3C(C)(C)C)cc2c1 | 0% (inactive)
36 | O=C(CN1CCC(c2nc3ccccc3s2)CC1)NCc1cccs1 | 3% (inactive)
37 | O=C(CCn1c(=O)oc2ccccc21)NCCN1CCc2ccccc2C1 | 0% (inactive)
38 | O=C(CCC(=O)N(c1cccc(F)c1)C(C(=O)NC1CCCC1)c1ccncc1)Nc1cccnc1 (stereo not given) | 0% (inactive)
39 | CC1=C(C)[N+](=O)C2CCCCC2N1[O-] (stereo not given) | 3% (inactive)
40 | CCOC(=O)N1CCC(NC(=O)C2CCN(S(=O)(=O)c3cccc4cccnc34)CC2)CC1 | 0% (inactive)
